In PubChem BioAssay (EPA / NIEHS):
The source made the active and inactive calls. Rule for the calls: active = hit-call score of the fitted dose curve at least 0.9, where 1 is the maximum; inactive = score below 0.9.

Test: ATG_CRE_CIS: Attagene CIS-FACTORIAL HepG2 Assay for human cAMP Responsive Element (CRE) binding protein 3 (AID 2282926)
Conditions: HepG2 CRE cis-reporter, Attagene multiplexed mRNA; actives raise or lower the signal
Experimental: ATG_CIS is a cell-based, multiplexed-readout assay that uses HepG2, a human liver cell line, with measurements taken at 24 hours after chemical dosing in a 24-well plate.ATG_CRE_CIS is one of 52 assay component(s) measured or calculated from the ATG_CIS assay. It is designed to make measurements of mRNA induction, a form of inducible reporter, as detected with fluorescence intensity signals by Reverse transcription polymerase chain reaction (RT-PCR) and Capillary electrophoresis technology.Data from the assay component ATG_CRE_CIS was analyzed into 1 assay endpoint. This assay endpoint, ATG_CRE_CIS, was analyzed with bidirectional fitting relative to DMSO as the negative control and baseline of activity. Using a type of inducible reporter, measures of mRNA for gain or loss-of-signal activity can be used to understand the reporter gene at the transcription factor-level as they relate to the gene CREB3. Furthermore, this assay endpoint can be referred to as a primary readout, because this assay has produced multiple assay endpoints where this one serves a reporter gene function. To generalize the intended target to other relatable targets, this assay endpoint is annotated to the dna binding intended target family, where the subfamily is basic leucine zipper.
Human liver HepG2 cells are transiently transfected with multiple reporter transcription units (MRTUs) in 6-well plates using FuGene 6 reagent (Roche; 3 ml FuGene/1 mg DNA). The MRTU constructs are regulated by a cis-regulating element (promoter). […] A major difference between the CIS and TRANS system is that in CIS activities of endogenous TFs are measured, whereas the TRANS assay evaluates changes in activities of exogenous, chimeric NR-Gal4 proteins. […] At the end of 24 hour incubation, total RNA was isolated using TriZol reagent (Invitrogen). The isolated RNA is then reverse-transcribed using oligo(dT) primer and Mo-MLV reverse transcriptase (Invitrogen) with DNAse I (Ambion) treatment for 30 min. The one-tenth of the produced cDNA was amplified by PCR using Taq DNA polymerase (Invitrogen) and two reporter sequence-specific primers. The PCR products were fluorescently labeled by primer extension with 6-arboxyfluorescein (6-FAM) 5'-labeled reporter sequence-specific primer (2 min at 95 C, 20 s at 68 C and 10 min at 72 C) and these products were digested with 5U of HpaI (New England Biolabs) for 2h at 37 C. The fragments were purified using Qiaquick PCR columns (Qiagen), analyzed on an ABI 3130xL genetic analyzer (Applied Biosystems) with peak positions identified by using a set of X-rhodamine (ROX)-labeled MapMarker1000 molecular weight standards (BioVentures). The raw capillary electrophoresis data was processed using Attagraph software (Attagene).
With `CN[C@H]1CC[C@@H](c2ccc(Cl)c(Cl)c2)c2ccc(S(N)(=O)=O)cc21` the outcome was “inactive”.
For `CCc1c(C(=O)NN2CCCCC2)nn(-c2ccc(Cl)cc2Cl)c1-c1ccc(Br)cc1`, the outcome was “inactive”.
In the case of `CCCCCCCCCCCC(=O)OC`, the outcome is reported as “inactive”.
In the case of `CN1CCCC1=O`, the outcome is reported as “inactive”.
For `COc1cc(C=O)ccc1O`, the outcome was “inactive”.
With `Cc1cc(NC(=O)C(=O)O)cc(C)c1Oc1ccc(O)c2c1CCC2` the outcome was “inactive”.
For `Cc1cc(=O)[nH]c(=S)[nH]1`, the outcome was “inactive”.
In the case of `Cc1ccc(C)c(O)c1C`, the outcome is reported as “inactive”.
With `Nc1ccc(S(=O)(=O)c2ccc(N)cc2)cc1` the outcome was “inactive”.
For `Cc1oc(-c2ccccc2)nc1CCOc1cccc2c1ccn2CCC(=O)O`, the outcome was “inactive”.
For `O=c1[nH]cc(F)c(=O)[nH]1`, the outcome was “inactive”.
With `CCCCCCCCCCCCCO` the AC50 was 10.3 µM (active).
In the case of `Cc1ccc(C)c(C)c1`, the outcome is reported as “inactive”.
In the case of `Cc1ccc2ncccc2c1`, the outcome is reported as “inactive”.
With `FC(F)(F)C(F)(F)C(F)(F)C(F)(F)C(F)(F)C(F)(F)CCI` the outcome was “inactive”.
For `CNC(=O)[C@H]1O[C@@H](n2cnc3c(NCc4cc(Cl)ccc4OCc4cc(C)no4)ncnc32)[C@H](O)[C@@H]1N`, the outcome was “inactive”.
For `c1cc(-c2ccncc2)ccn1`, the outcome was “inactive”.
In the case of `CCNc1cccc(C)c1`, the outcome is reported as “inactive”.
For `Clc1cc(Cl)c(Cl)cc1Cl`, the outcome was “inactive”.
With `C1CCC(SSC2CCCCC2)CC1` the outcome was “inactive”.
With `COc1ccc2c(c1)c(CC(=O)O)c(C)n2C(=O)c1ccc(Cl)cc1` the outcome was “inactive”.
With `COc1ccc(C)cc1N` the outcome was “inactive”.
With `NS(=O)(=O)c1cc2c(cc1Cl)NCNS2(=O)=O` the outcome was “inactive”.
For `CC1=C(/C=C/C(C)=C/C=C/C(C)=C/CO)C(C)(C)CCC1`, the outcome was “inactive”.
With `COCCOCCOC` the outcome was “inactive”.
For `COc1cc(/C=C/C(=O)CC(=O)/C=C/c2ccc(O)c(OC)c2)ccc1O`, the outcome was “inactive”.
With `Cc1nc(C)nc(N2C[C@@H](C)N(c3ccnc([C@@H](C)O)n3)[C@@H](C)C2)n1` the outcome was “inactive”.
In the case of `CCCCCCC(=O)OCC`, the outcome is reported as “inactive”.
With `CCCCCCCCCCO` the AC50 was 183 µM (active).
In the case of `O=C(N[C@@H](Cc1ccccc1)[C@@H](O)C(=O)N1C[C@@H](O)[C@@H](O)C1)c1cc2cc(Cl)ccc2[nH]1`, the outcome is reported as “inactive”.
For `CCCCCC(=O)O`, the outcome was “inactive”.
In the case of `Nc1ccccc1N`, the AC50 is reported as 72.5 µM (active).
For `O=[N+]([O-])C(CO)(CO)CO`, the outcome was “inactive”.
In the case of `CN1CCN(Cc2cc(-c3ccc4[nH]c(=O)oc4c3)co2)[C@@H](c2ccc(F)cc2)C1`, the AC50 is reported as 33 µM (active).
For `CC(CO)OC(C)CO` (stereo not given) (tested in a mixture with another compound), the outcome was “inactive”.
In the case of `COC(=O)c1ccc(O)cc1`, the outcome is reported as “inactive”.
For `CC(C)c1ccc(C(=O)N=C(N)N)cc1S(C)(=O)=O`, the outcome was “inactive”.
For `CCOC(=O)C(C)(C)Oc1ccc(Cl)cc1`, the outcome was “inactive”.
With `CNCc1cc(F)ccc1Oc1ccc(Cl)c(Cl)c1` the outcome was “inactive”.
For `CCCCc1ccc2c(n1)[C@@H](c1ccc(OC)cc1C[C@H](C)C(=O)O)[C@H](C(=O)O)[C@H]2c1ccc2c(c1)OCO2`, the outcome was “inactive”.
